Screens from PubChem.
CtBP-E1A inh – CtBP/E1A binding inhibition | AlphaScreen GST-E1A/His-CtBP binding, 1536-well; active compounds read low | activity change, % (test concentration not listed) | 340,000 tested, 0.49% active; in the data active = activity change below about -65%; inconclusive = mostly about -30% to -63%
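Homogeneous bead-based format: GST-tagged E1A captured on glutathione donor beads, His-tagged CtBP on nickel acceptor beads; compounds precede bead addition by 2 h at 37 °C.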
PKM2 act – PKM2 (human) enzyme activation; 260,000 tested, 0.34% active; Potency, µM (doses to about 57.5 µM), for inactives: at the highest dose activation, actives largely listed as activators; P14618; purified PKM2, Kinase-Glo ATP luminescence, activation; response scale: 0% is enzyme alone, no compound; also: potency is read from the fitted curve at half-maximal effect; nearly all actives have a fitted effect of over 55% in size
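Purified hPK-M2 (>95% pure) converted ADP (0.1 mM final) to ATP with 0.5 mM PEP in 50 mM imidazole pH7.2, KCl, MgCl2, Tween 20, BSA; 1 h at room temperature. ATP detected by Kinase-Glo luminescence.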
Six1-Eya2 blk – inhibitors of human Six1/Eya2 interaction | Q15475+O00167 | activity change, % (no concentration beside the values) | 360,000 tested, 0.56% active | AlphaScreen GST-Six1/His-Eya2 binding, biochemical; active compounds read low; in the data active = activity change below about -65%; inconclusive = mostly about -30% to -63%
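AlphaScreen with GST-Six1 and His-Eya2 (5X mix: 250 nM and 500 nM), glutathione donor and nickel acceptor beads; buffer 50 mM Tris pH 8.0, 300 mM NaCl, 1 mM TCEP; 1 h at 37 C in the dark.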
Gal4-VP16 FLuc – counter-screen for ROR gamma inhibitors: Gal4-VP16 reporter; Drosophila S2 Gal4-VP16 UAS-luciferase, luminescence, 20 h; Potency, µM (highest dose often 53.6 µM), inactives show at the top dose activity, negative = inhibition, actives largely listed as inhibitors; 310,000 tested, 3.5% active; AID 2546;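 also: Gal4-VP16 expression switched on by copper sulfate through the metallothionein promoter; potency is read from the fitted curve at half-maximal effect; nearly all actives have a fitted effect of over 50% in size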
RORgamma inh – ROR gamma (mouse) transcription inhibition; 310,000 tested, 5.4% active; Potency, µM (series often up to 53.6 µM), inactives show top-dose activity change, negative = inhibition, actives largely listed as inhibitors; AID 2551; Drosophila S2 Gal4-RORgamma UAS-luciferase reporter, 20 h; P51450; also: potency is read from the fitted curve at half-maximal effect; nearly all actives have a fitted effect of over 60% in size
Target sequence (P51450 whole entry, looked up, the tested form may be a part): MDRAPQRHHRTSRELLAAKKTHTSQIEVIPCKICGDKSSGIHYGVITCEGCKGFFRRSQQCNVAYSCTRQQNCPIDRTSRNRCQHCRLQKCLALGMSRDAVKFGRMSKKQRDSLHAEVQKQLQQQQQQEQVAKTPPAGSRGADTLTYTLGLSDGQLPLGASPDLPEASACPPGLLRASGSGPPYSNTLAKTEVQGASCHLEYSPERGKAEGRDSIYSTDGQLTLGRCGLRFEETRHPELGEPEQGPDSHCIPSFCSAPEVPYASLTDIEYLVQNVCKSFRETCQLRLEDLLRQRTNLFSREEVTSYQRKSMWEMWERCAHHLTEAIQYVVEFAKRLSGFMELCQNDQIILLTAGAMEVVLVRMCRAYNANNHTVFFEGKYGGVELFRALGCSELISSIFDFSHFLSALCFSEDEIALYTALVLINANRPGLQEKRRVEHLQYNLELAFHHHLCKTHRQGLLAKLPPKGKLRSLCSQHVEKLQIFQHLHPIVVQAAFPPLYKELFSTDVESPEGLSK
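Drosophila S2 cells stably expressing Gal4-DBD/mouse RORγ fusion under metallothionein promoter plus UAS-luciferase; compound 1 h, then 700 uM CuSO4 induction for 20 h at ambient temperature; inhibition read as reduced luminescence.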
An asterisk follows results filed as active; u = inconclusive; x = not tested or not shown; ! = not active in a repeat; [ ] = dose if it differs, or a comment. Sampled rows, rich in hits. Any-hit rate of the full collection: about 5.6%. Unless noted, calls follow the shape of the dose curve; as a rule, active = well fitted curve in the direction sought with a large enough effect; inconclusive = small, poorly fitted or top-dose-only effect, or another doubt; inactive = no such curve, though single readings can be large; an effect the other way counts as inactive or inconclusive. % is scaled to controls: 0 for no effect and ±100 for the full control effect.

SMILES | CtBP-E1A inh | PKM2 act | Six1-Eya2 blk | Gal4-VP16 FLuc | RORgamma inh
CCSCCOC(=O)C1=C(C)N(C)C(=O)NC1c1ccc2c(c1)OCO2 (stereo not drawn) | -11 | 30% | -3 | 6% | 9%
COc1c(O)cc2oc3cc(O)c(CC=C(C)C)c(O)c3c(=O)c2c1CC=C(C)C | x | x | x | 25µM*! | u
CCOc1ccc(C(C)NC(=S)NC2CCCCC2)cc1OCC (stereo not drawn) | -16 | -2% | -2 | 14µM* | 7.1µM*
CC(=NNC(=S)Nc1cccc(C)c1)c1ccccn1 | 3 | x | -81* | x | x
O=C(N/N=C/C=C\c1ccccc1[N+](=O)[O-])c1ccncc1 | 12 | 3% | -6 | u | 10µM*
COc1ccc(/C=C/C(=O)NC(=S)NNC(=O)c2ccco2)cc1OC | 1 | 5% | -2 | -3% | -8%
CC1=NN(C(=O)c2ccc(C)cc2)C(O)(C(F)(F)OC(F)(F)F)C1 (stereo not drawn) | 1 | -3% | -1 | 11µM* | 6.3µM*
O=C(c1cc(-c2ccc(Cl)cc2Cl)on1)N1CCOCC1 | 9 | -6% | 4 | u | 10µM*
c1ccc(-c2nc(-c3ccncc3)no2)cc1 | 2 | 6% | 12 | -17% | 17%
COc1ccc(C2/C=C\CN([S+](=O)([O-])c3ccc4ccccc4c3)C(C)C(=O)N2Cc2ccc(F)cc2)cc1 (stereo not drawn) | x | x | x | -11% | -13%
COc1ccccc1-c1cnc(C(O)c2cccc(F)c2)[nH]1 (stereo not drawn) | 0 | x | -9 | x | x
COc1ccccc1N1CCN(CCN2C(=O)C3CCCCN3C2=O)CC1 (stereo not drawn) | 6 | 0% | -14 | -6% | -27%
CC1CC1C(=O)Nc1nc(-c2ccccc2)cs1 (stereo not drawn) | 1 | -15% | -2 | 0% | 23%
Cn1ncc(Cl)c1C(=O)N1CCC(Cc2ccccc2)CC1 | -13 | 22µM* | -5 | 15% | 0%
COc1ccc(/C=N/NC(=S)NC2CCS(=O)(=O)C2)cc1OC (stereo not drawn) | -1 | -4% | 1 | u | 16µM*
CCCc1cc(=O)oc2cc(C)cc(OC(C)C(=O)NCC(O)c3ccccc3)c12 (stereo not drawn) | 2 | 0%[0.46 µM] | 0 | 1% | 17%
CSc1ncccc1C(=O)Nc1ncc(C)s1 | 3 | x | 1 | -21% | 11µM*
CC(/C=N/N1C(=O)CSC1=S)=C\c1ccccc1 | -18 | 0% | -8 | 5% | 11µM*
Oc1ccccc1-c1cc(-c2ccco2)[nH]n1 | -10 | -9% | -12 | u | u
COc1cccc(CN(CC(=O)NCc2ccccc2)C(=O)c2csnn2)c1 | 8 | 1% | -2 | 0% | -16%
COc1ccc(CSCCNC(=S)Nc2ccccc2)cc1Cl | -1 | 23% | -11 | u | 4.5µM*
CC(OC(=O)c1cccs1)C(=O)NC1CCCCC1C (stereo not drawn) | -1 | x | 4 | x | x
Cc1ccc(/C=N\NC(=O)c2cncc(Br)c2)o1 | -25 | 4% | -12 | u | 5µM*
O=C(Cc1ccccc1)c1c[nH]c(C(=O)NCCCN2CCOCC2)c1 | 0 | 0% | 25 | 1% | 11%
CN1/C(=C/C(=S)NC(=O)C2CCC2)C(C)(C)c2ccccc21 | u | 0% | u | 13µM* | 6.3µM*
SMILES | CtBP-E1A inh | PKM2 act | Six1-Eya2 blk | Gal4-VP16 FLuc | RORgamma inh
COc1ccc(C)cc1Nc1n[n+](-c2ccccc2)c(-c2ccc(OC)c(OC)c2OC)s1 | -3 | 0% | 0 | -15% | u
Cc1ccc(-n2c(-c3cn(C)nc3C)n[nH]c2=S)cc1 | x | 0% | x | -7% | 10µM*
Clc1ccc(Nc2c3c(nc4ncnn24)CCC3)cc1 | x | -1% | -6 | -17% | u
COC(=O)Nc1ccc(S(=O)(=O)Nc2cccc3ccccc23)cc1 | 2 | 10% | -3 | 18µM* | u
O=C(Nc1ccc(OC(F)F)cc1)c1ccccn1 | -4 | -4% | 14 | -1%[10 µM] | -10%
Cc1ccc(NC(=O)CSc2ccc(-c3ccccn3)nn2)c(C)c1 | -25 | 9% | -26 | -13% | -11%
COc1cc(-c2nc(=S)[nH][nH]2)cc(OC)c1OC | 5 | 0% | 6 | 0% | -25%
CCOC(=O)c1ccc(NC(=O)c2nc[nH]c2C(=O)NCC(=O)OC(C)(C)C)cc1 | 5 | -2% | -3 | 16µM* | 7.1µM*
Cc1cccc(/C=N/NC(=O)c2cc(C)nc3ccccc23)n1 | x | x | 0 | u | 11µM*
COCCCNC(=S)N/N=C/c1ccc(N(C)C)cc1 | 23 | 1% | -12 | 7.1µM* | 2.8µM*
O=S(=O)(NCCC1=CCCCC1)c1ccc(OC(F)(F)F)cc1 | 12 | x | 20 | x | x
Cc1ccc(C)c(C(O)c2ncc(-c3ccc(F)cc3)[nH]2)c1 (stereo not drawn) | -14 | x | -5 | x | x
CC(NC(=S)Nc1ccccc1C(F)(F)F)C1CC2CCC1C2 (stereo not drawn) | 7 | 0% | -2 | 10µM* | 3.2µM*
CCC(=O)NC(=S)Nc1ccccc1F | 3 | -5% | 10 | u | 13µM*
O=C1C=C(c2ccc(CO)cc2)C[C@@H](c2ccc(F)cc2)C1 | -7 | x | -1 | x | x
CCCCn1c(SCC(=O)NCc2ccccc2)nc2ccc(N3CCOCC3)cc2c1=O | 3 | -7% | -1 | u | u
O=C(Cn1cc(C(F)(F)F)ccc1=O)N/N=C/c1ccc(F)cc1 | 7 | 9% | 30 | -9% | 12%
S=c1[nH]nc(CSCCOc2ccccc2)o1 | -23 | -11% | -2 | -12% | u
O=C(N/N=C/c1ccccc1O)c1cccc(C(F)(F)F)c1 | -81* | -1% | -79* | 2µM* | 1µM*
CC1(C(=O)NS(=O)(=O)c2ccccc2C(F)(F)F)CCN1C(=O)c1cccc(F)c1 (stereo not drawn) | 0 | x | -1 | x | x
CC(=O)N1CCc2cc(S(=O)(=O)NCCC(=O)NCCc3ccc(Cl)cc3)ccc21 | -7 | x | -1 | u | u
N#CC(=C(O)COC(=O)c1ccc2c(c1)OCCO2)c1nc2ccccc2[nH]1 | -26 | x | -30 | x | x
COc1ccc(/C=C/C(=O)NC(=S)NNC(=O)c2ccco2)cc1 | -21 | -2% | -19 | u | 3.2µM*
CN(C)CCCNc1nc2cc(-c3ccc4c(ccn4C)c3)sc2c(=O)n1C | -4 | x | -1 | x | x
COc1nn(CC(=O)N2N=C(C)CC2(O)C(F)(F)F)cc1[N+](=O)[O-] (stereo not drawn) | -3 | 11% | 1 | -1% | 3.2µM*
S=c1nc(-c2ccccc2)n(Cc2ccco2)c2c1CCCC2 | x | 12% | x | u | 18µM*
